In this test the test system is PPARg DBDmut:RXRa IVT, anti-PPARg (DBD mutation: PPARg1 K132A/R137A, NR concentration 270 nM, RXRa partner concentration 90 nM). Put plainly: PBM binding z-score (relative to random genomic background probes); higher = stronger binding; sequences stand for … in GC…GCGATTGACAGCGTAGAATGAAGG
Put shortly:
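Binding z-scores were set against random background probes. The data came from custom Agilent 4×180K protein-binding microarrays carrying double-stranded probes with 34-nt variable regions, incubated 1 h with ligand-free nuclear receptor dimers. Partner-specific antibodies detected binding, and scanned fluorescence was regression-normalized.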
For the sequence CAAACTGGGTCACCGGAAGGTCAAAGTCCGCATG, the PBM binding z-score amounted to 1.41.

The sequence TCTCGGAGGACACGCAGGTCAGAGCTTTCCAGAG showed a PBM binding z-score of -0.915.

As for CCGAGTAGGTTATCGGGCATTCAGGCAACGGTGA, the PBM binding z-score is -1.04.

Regarding TCTTGTAGGTCAACAGGAGGTTAAGAAAGATCGA, the PBM binding z-score was 2.81.

In the case of TGAATTAGGTTAAAGATCAGGGAACGTGGCGTCG, the PBM binding z-score stood at 0.86.

Take ATTCAAAGTTCATCTAGGTAACGTAAGATATGCT: the PBM binding z-score stood at 2.38.

Sequence TAGCCTAGGTGATGCGGGCCAGTATAGTGTCGGC yielded a PBM binding z-score of -0.831.

Regarding TAGCCTAGGTCCTGGGCCAGTATACCACGCGAAC, the PBM binding z-score is -0.0149.

CCTATTAGTTGACCATAAGGGCAAGCGAAGCTCG gave a PBM binding z-score of -0.0196.

For the sequence GGAACGCGGGCAAGTTGATAGCAGAGTTTGATGG, the PBM binding z-score was -0.461.

For the sequence TCATATAGGTAATACAGGTGAATGTCGGCATCTA, the PBM binding z-score came to 1.54.

Consider ATCGAAAGGTCGACGAGGTGAGTTTACACCGTTT, for which the PBM binding z-score was 1.01.

With ATATGTAGGTTATCGGGTCATTCAGTTTGCGCAT, the PBM binding z-score was determined as 3.73.

Sequence ACAGACAGGTGAGTGAAGGTAACGCAGCTGGACG registered a PBM binding z-score of -1.24.

Turning to CGTCCAAGGTCAGCAGATCAGTGAAAGCGACGTG, the PBM binding z-score is 0.547.

Take AGAATGAGGTTACCAAAGATCCGGGAAACGCTTG: the PBM binding z-score was 0.821.

As for AGAACGAGGGCAATGAGTTGCTAGCACGGGTGGC, the PBM binding z-score turned out to be 0.736.

CAAACTAGGTCAAAGGTAAAAGTCGAGCCAACCA showed a PBM binding z-score of 2.75.

The record behind these values is the supplement of paper PMC6555819.
